Holding throughout (experiment): PBM; 200 nM protein, PBS
Conditions in all cases: dsDNA, one strand shown

The target of experiment [1] is T1, VENTX (Homo sapiens, UniProt O95231 78-163, R121Q).
T1 sequence: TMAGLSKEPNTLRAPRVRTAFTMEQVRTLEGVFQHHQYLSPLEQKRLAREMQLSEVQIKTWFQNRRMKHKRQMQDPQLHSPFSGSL

Experiment [2] deals with T2, VENTX (Homo sapiens, UniProt O95231 78-163).
T2 sequence: T1 sequence with Q44R

Experiment [3] concerns the target T3, VENTX (Homo sapiens, UniProt O95231 78-163, Y115F).
T3 sequence: T1 sequence with Y38F, Q44R

Experiment [4] concerns the target HOXB6 (Homo sapiens, UniProt P17509 132-218, K202E).
Experiment [5] concerns the target HOXB6 (Homo sapiens, UniProt P17509 132-218).
The target in experiment [6] is ALX1 (Homo sapiens, UniProt Q15699 118-204, L144V).
Sequence of ALX1 (Homo sapiens, UniProt Q15699 118-204, L144V) (Q15699 118-204 L144V): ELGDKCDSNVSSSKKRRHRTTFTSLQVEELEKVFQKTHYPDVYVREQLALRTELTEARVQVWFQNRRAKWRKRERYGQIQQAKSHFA
The target in experiment [7] is ALX1 (Homo sapiens, UniProt Q15699 118-204, L144R).
Sequence of ALX1 (Homo sapiens, UniProt Q15699 118-204, L144R) (Q15699 118-204 L144R): as the sequence (Q15699 118-204 L144V) above, with V27R counted along it
For experiment [8], the target named is PROP1 (Homo sapiens, UniProt O75360 56-141).
Sequence of PROP1 (Homo sapiens, UniProt O75360 56-141) (O75360 56-141): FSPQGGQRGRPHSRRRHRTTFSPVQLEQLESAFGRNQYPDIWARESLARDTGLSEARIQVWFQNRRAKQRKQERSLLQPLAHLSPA
Experiment [9] deals with PROP1 (Homo sapiens, UniProt O75360 56-141, R99H).
Sequence of PROP1 (Homo sapiens, UniProt O75360 56-141, R99H) (O75360 56-141 R99H): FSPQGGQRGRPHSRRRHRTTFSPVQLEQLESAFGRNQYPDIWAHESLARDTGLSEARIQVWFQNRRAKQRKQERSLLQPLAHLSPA
Experiment [10] concerns the target PROP1 (Homo sapiens, UniProt O75360 56-141, F88S).
Experiment [11] deals with ALX1 (Homo sapiens, UniProt Q15699 118-204).
Sequence of ALX1 (Homo sapiens, UniProt Q15699 118-204) (Q15699 118-204): as the sequence (Q15699 118-204 L144V) above, with V27L counted along it
Experiment [12] deals with HOXD13 (Homo sapiens, UniProt P35453 263-343).
Sequence of HOXD13 (Homo sapiens, UniProt P35453 263-343) (P35453 263-343): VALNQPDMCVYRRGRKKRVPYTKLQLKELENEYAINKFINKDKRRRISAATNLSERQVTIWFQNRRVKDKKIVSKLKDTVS
For experiment [13], the target named is HOXD13 (Homo sapiens, UniProt P35453 263-343, T313A).
Sequence of HOXD13 (Homo sapiens, UniProt P35453 263-343, T313A) (P35453 263-343 T313A): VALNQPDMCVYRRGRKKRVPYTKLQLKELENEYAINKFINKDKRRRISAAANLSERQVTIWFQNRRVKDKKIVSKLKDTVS
In experiment [14] the target is HOXA2 (Homo sapiens, UniProt O43364 129-215, R185T).
Sequence of HOXA2 (Homo sapiens, UniProt O43364 129-215, R185T) (O43364 129-215 R185T): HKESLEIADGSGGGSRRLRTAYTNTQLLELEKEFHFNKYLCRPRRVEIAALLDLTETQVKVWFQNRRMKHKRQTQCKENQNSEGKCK
Experiment [15] addresses HOXA2 (Homo sapiens, UniProt O43364 129-215, R185K).
Experiment [16] addresses HOXA2 (Homo sapiens, UniProt O43364 129-215, Y150S).
Experiment [17] concerns the target HOXA2 (Homo sapiens, UniProt O43364 129-215).
The next experiment concerns the target T4, NKX2-6 (Homo sapiens, UniProt A6NCS4 118-204, R150C).
T4 sequence: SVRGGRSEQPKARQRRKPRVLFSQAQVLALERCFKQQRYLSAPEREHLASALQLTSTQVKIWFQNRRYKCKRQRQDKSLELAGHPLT

Experiment [18] deals with MSX2 (Homo sapiens, UniProt P35548 130-214, R199I).
Sequence of MSX2 (Homo sapiens, UniProt P35548 130-214, R199I) (P35548 130-214 R199I): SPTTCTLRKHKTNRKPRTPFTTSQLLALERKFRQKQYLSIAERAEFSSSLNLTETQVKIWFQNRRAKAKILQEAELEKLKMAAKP
In experiment [19] the target is MSX2 (Homo sapiens, UniProt P35548 130-214).
Sequence of MSX2 (Homo sapiens, UniProt P35548 130-214) (P35548 130-214): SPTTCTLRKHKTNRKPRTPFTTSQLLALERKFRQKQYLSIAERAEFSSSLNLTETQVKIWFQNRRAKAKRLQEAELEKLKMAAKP
Experiment [20] deals with MSX2 (Homo sapiens, UniProt P35548 130-214, F161Y).
Sequence of MSX2 (Homo sapiens, UniProt P35548 130-214, F161Y) (P35548 130-214 F161Y): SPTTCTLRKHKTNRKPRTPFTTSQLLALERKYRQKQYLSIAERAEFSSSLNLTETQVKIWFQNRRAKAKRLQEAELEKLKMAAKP
For experiment [21], the target named is HOXD13 (Homo sapiens, UniProt P35453 263-343, T313R).
Sequence of HOXD13 (Homo sapiens, UniProt P35453 263-343, T313R) (P35453 263-343 T313R): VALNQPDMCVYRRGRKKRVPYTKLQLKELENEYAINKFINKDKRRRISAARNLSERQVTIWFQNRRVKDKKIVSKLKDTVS
A further experiment concerns the target HOXA4 (Homo sapiens, UniProt Q00056 201-287, R217L).
The next experiment has as its target VAX1 (Homo sapiens, UniProt Q5SQQ9 86-172, K157R).
Experiment [22] addresses ALX3 (Homo sapiens, UniProt O95076 139-225, N203Q).
Experiment [23] concerns the target ALX3 (Homo sapiens, UniProt O95076 139-225).
Experiment [24] has as its target ALX3 (Homo sapiens, UniProt O95076 139-225, L168Q).
For experiment [25], the target named is ALX3 (Homo sapiens, UniProt O95076 139-225, L168V).
Sequence of ALX3 (Homo sapiens, UniProt O95076 139-225, L168V) (O95076 139-225 L168V): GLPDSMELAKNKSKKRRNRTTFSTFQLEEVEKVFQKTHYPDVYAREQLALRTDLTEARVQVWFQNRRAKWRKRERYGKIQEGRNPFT
The target of experiment [26] is ALX3 (Homo sapiens, UniProt O95076 139-225, N203S).
Sequence of ALX3 (Homo sapiens, UniProt O95076 139-225, N203S) (O95076 139-225 N203S): as the sequence (O95076 139-225 L168V) above, with V30L, N65S counted along it

Residue numbers refer to the chain shown, from its start.

Sequence of HOXB6 (Homo sapiens, UniProt P17509 132-218, K202E) (P17509 132-218 K202E): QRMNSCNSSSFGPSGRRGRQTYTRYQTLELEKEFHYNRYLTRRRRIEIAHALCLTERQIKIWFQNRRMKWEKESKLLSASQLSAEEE
Sequence of HOXB6 (Homo sapiens, UniProt P17509 132-218) (P17509 132-218): as the sequence (P17509 132-218 K202E) above, with E71K counted along it
Sequence of ALX3 (Homo sapiens, UniProt O95076 139-225) (O95076 139-225): as the sequence (O95076 139-225 L168V) above, with V30L counted along it
Sequence of ALX3 (Homo sapiens, UniProt O95076 139-225, L168Q) (O95076 139-225 L168Q): as the sequence (O95076 139-225 L168V) above, with V30Q counted along it
Sequence of HOXA2 (Homo sapiens, UniProt O43364 129-215, Y150S) (O43364 129-215 Y150S): as the sequence (O43364 129-215 R185T) above, with Y22S, T57R counted along it
Sequence of ALX3 (Homo sapiens, UniProt O95076 139-225, N203Q) (O95076 139-225 N203Q): as the sequence (O95076 139-225 L168V) above, with V30L, N65Q counted along it
Sequence of HOXA2 (Homo sapiens, UniProt O43364 129-215, R185K) (O43364 129-215 R185K): as the sequence (O43364 129-215 R185T) above, with T57K counted along it
Sequence of HOXA2 (Homo sapiens, UniProt O43364 129-215) (O43364 129-215): as the sequence (O43364 129-215 R185T) above, with T57R counted along it
Sequence of VAX1 (Q5SQQ9 86-172 K157R): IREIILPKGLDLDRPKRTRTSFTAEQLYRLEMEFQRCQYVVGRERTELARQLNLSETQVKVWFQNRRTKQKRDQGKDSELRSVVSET
Sequence of HOXA4 (Q00056 201-287 R217L): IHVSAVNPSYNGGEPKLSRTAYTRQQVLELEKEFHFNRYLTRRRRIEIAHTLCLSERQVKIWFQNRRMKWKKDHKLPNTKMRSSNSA
Sequence of PROP1 (Homo sapiens, UniProt O75360 56-141, F88S) (O75360 56-141 F88S): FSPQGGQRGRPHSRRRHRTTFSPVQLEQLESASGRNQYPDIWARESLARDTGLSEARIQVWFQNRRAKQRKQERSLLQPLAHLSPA

As for CATTAGAA, the binding signal with VENTX [1] is 10.5 upbm affinity estimate (log intensity, higher = more binding, comparable within an allelic series); with VENTX [2], 11.1 upbm affinity estimate (log intensity, higher = more binding, comparable within an allelic series); with VENTX [3] it was 10.4 upbm affinity estimate (log intensity, higher = more binding, comparable within an allelic series).
For CAGAGGGC, the binding signal is 8.16 upbm affinity estimate (log intensity, higher = more binding, comparable within an allelic series) with VENTX [1]; 8.02 upbm affinity estimate (log intensity, higher = more binding, comparable within an allelic series) with VENTX [2]; 8.12 upbm affinity estimate (log intensity, higher = more binding, comparable within an allelic series) with VENTX [3]; 9.04 upbm affinity estimate (log intensity, higher = more binding, comparable within an allelic series) with HOXB6 [4]; 9.01 upbm affinity estimate (log intensity, higher = more binding, comparable within an allelic series) with HOXB6 [5].
For the sequence CCTGCTGC, the binding signal with VENTX [1] was 8.37 upbm affinity estimate (log intensity, higher = more binding, comparable within an allelic series); with VENTX [2], 8.45 upbm affinity estimate (log intensity, higher = more binding, comparable within an allelic series); with VENTX [3], 8.42 upbm affinity estimate (log intensity, higher = more binding, comparable within an allelic series); with HOXB6 [4], 9.18 upbm affinity estimate (log intensity, higher = more binding, comparable within an allelic series); in the experiment with HOXB6 [5], 9.23 upbm affinity estimate (log intensity, higher = more binding, comparable within an allelic series).
Take CCACGCGC: the binding signal with VENTX [1] is 8.13 upbm affinity estimate (log intensity, higher = more binding, comparable within an allelic series); with VENTX [2], 8.26 upbm affinity estimate (log intensity, higher = more binding, comparable within an allelic series); with VENTX [3], 8.14 upbm affinity estimate (log intensity, higher = more binding, comparable within an allelic series); in the experiment with HOXB6 [4], 9.05 upbm affinity estimate (log intensity, higher = more binding, comparable within an allelic series); with HOXB6 [5], 8.96 upbm affinity estimate (log intensity, higher = more binding, comparable within an allelic series).
With CTCCGTCC, the binding signal was 8.11 upbm affinity estimate (log intensity, higher = more binding, comparable within an allelic series) with VENTX [1]; 8.05 upbm affinity estimate (log intensity, higher = more binding, comparable within an allelic series) with VENTX [2]; 8.03 upbm affinity estimate (log intensity, higher = more binding, comparable within an allelic series) in the experiment with VENTX [3]; 6.35 upbm affinity estimate (log intensity, higher = more binding, comparable within an allelic series) in the experiment with ALX1 [6]; 6.21 upbm affinity estimate (log intensity, higher = more binding, comparable within an allelic series) with ALX1 [7]; 6.5 upbm affinity estimate (log intensity, higher = more binding, comparable within an allelic series) with PROP1 [8]. Also, the binding signal with PROP1 [9] was 6.55 upbm affinity estimate (log intensity, higher = more binding, comparable within an allelic series); in the experiment with PROP1 [10], 6.51 upbm affinity estimate (log intensity, higher = more binding, comparable within an allelic series); with ALX1 [11], 6.3 upbm affinity estimate (log intensity, higher = more binding, comparable within an allelic series).
Regarding ACTTATAA, the binding signal was 9.95 upbm affinity estimate (log intensity, higher = more binding, comparable within an allelic series) with VENTX [1]; 10.5 upbm affinity estimate (log intensity, higher = more binding, comparable within an allelic series) with VENTX [2]; 10 upbm affinity estimate (log intensity, higher = more binding, comparable within an allelic series) with VENTX [3]; 11.3 upbm affinity estimate (log intensity, higher = more binding, comparable within an allelic series) with HOXD13 [12]; 11 upbm affinity estimate (log intensity, higher = more binding, comparable within an allelic series) with HOXD13 [13].
With GCGGCCCC, the binding signal in the experiment with VENTX [1] was 8.15 upbm affinity estimate (log intensity, higher = more binding, comparable within an allelic series); with VENTX [2] it was 8.27 upbm affinity estimate (log intensity, higher = more binding, comparable within an allelic series); in the experiment with VENTX [3], 8.25 upbm affinity estimate (log intensity, higher = more binding, comparable within an allelic series); in the experiment with HOXA2 [14], 6.96 upbm affinity estimate (log intensity, higher = more binding, comparable within an allelic series); with HOXA2 [15], 9.93 upbm affinity estimate (log intensity, higher = more binding, comparable within an allelic series); in the experiment with HOXA2 [16], 10.3 upbm affinity estimate (log intensity, higher = more binding, comparable within an allelic series). In the experiment with HOXA2 [17], the binding signal is 7.15 upbm affinity estimate (log intensity, higher = more binding, comparable within an allelic series).
With CGGGTCGC, the binding signal is 8.13 upbm affinity estimate (log intensity, higher = more binding, comparable within an allelic series) with VENTX [1]; 8.41 upbm affinity estimate (log intensity, higher = more binding, comparable within an allelic series) with VENTX [2]; 8.28 upbm affinity estimate (log intensity, higher = more binding, comparable within an allelic series) in the experiment with VENTX [3]; 9.33 upbm affinity estimate (log intensity, higher = more binding, comparable within an allelic series) with NKX2-6; 9.47 upbm affinity estimate (log intensity, higher = more binding, comparable within an allelic series) in the experiment with MSX2 [18]; 9.59 upbm affinity estimate (log intensity, higher = more binding, comparable within an allelic series) with MSX2 [19]. In the experiment with MSX2 [20], the binding signal was 9.55 upbm affinity estimate (log intensity, higher = more binding, comparable within an allelic series).
As for CGCCCGGA, the binding signal in the experiment with VENTX [1] is 7.98 upbm affinity estimate (log intensity, higher = more binding, comparable within an allelic series); with VENTX [2], 7.85 upbm affinity estimate (log intensity, higher = more binding, comparable within an allelic series); with VENTX [3], 8.06 upbm affinity estimate (log intensity, higher = more binding, comparable within an allelic series); with HOXD13 [21] it was 9.55 upbm affinity estimate (log intensity, higher = more binding, comparable within an allelic series); with HOXD13 [12], 9.51 upbm affinity estimate (log intensity, higher = more binding, comparable within an allelic series); in the experiment with HOXD13 [13] it was 9.62 upbm affinity estimate (log intensity, higher = more binding, comparable within an allelic series).
As for AGTCTGCC, the binding signal was 8.03 upbm affinity estimate (log intensity, higher = more binding, comparable within an allelic series) with VENTX [1]; 8.12 upbm affinity estimate (log intensity, higher = more binding, comparable within an allelic series) in the experiment with VENTX [2]; 8.07 upbm affinity estimate (log intensity, higher = more binding, comparable within an allelic series) with VENTX [3]; 6.46 upbm affinity estimate (log intensity, higher = more binding, comparable within an allelic series) in the experiment with ALX1 [6]; 6.59 upbm affinity estimate (log intensity, higher = more binding, comparable within an allelic series) with ALX1 [7]; 6.61 upbm affinity estimate (log intensity, higher = more binding, comparable within an allelic series) in the experiment with ALX1 [11].
CCATTAGC: the binding signal was 12.2 upbm affinity estimate (log intensity, higher = more binding, comparable within an allelic series) with VENTX [1]; 12.9 upbm affinity estimate (log intensity, higher = more binding, comparable within an allelic series) with VENTX [2]; 11.9 upbm affinity estimate (log intensity, higher = more binding, comparable within an allelic series) in the experiment with VENTX [3]; 12.3 upbm affinity estimate (log intensity, higher = more binding, comparable within an allelic series) with HOXA2 [14]; 11.4 upbm affinity estimate (log intensity, higher = more binding, comparable within an allelic series) with HOXA4; 13.1 upbm affinity estimate (log intensity, higher = more binding, comparable within an allelic series) with HOXA2 [15]. For the same sequence, the binding signal in the experiment with HOXA2 [16] was 10.6 upbm affinity estimate (log intensity, higher = more binding, comparable within an allelic series); with HOXA2 [17] it was 12 upbm affinity estimate (log intensity, higher = more binding, comparable within an allelic series); with VAX1, 12.4 upbm affinity estimate (log intensity, higher = more binding, comparable within an allelic series).
Take CCCGTCCG: the binding signal with VENTX [1] is 7.93 upbm affinity estimate (log intensity, higher = more binding, comparable within an allelic series); with VENTX [2] it was 7.94 upbm affinity estimate (log intensity, higher = more binding, comparable within an allelic series); with VENTX [3], 7.87 upbm affinity estimate (log intensity, higher = more binding, comparable within an allelic series); with ALX3 [22], 7.62 upbm affinity estimate (log intensity, higher = more binding, comparable within an allelic series); in the experiment with ALX3 [23], 7.58 upbm affinity estimate (log intensity, higher = more binding, comparable within an allelic series); with ALX3 [24] it was 7.67 upbm affinity estimate (log intensity, higher = more binding, comparable within an allelic series). Moreover, the binding signal is 7.65 upbm affinity estimate (log intensity, higher = more binding, comparable within an allelic series) in the experiment with ALX3 [25] and 7.6 upbm affinity estimate (log intensity, higher = more binding, comparable within an allelic series) with ALX3 [26].
As for CCCGACCG, the binding signal in the experiment with VENTX [1] was 8.21 upbm affinity estimate (log intensity, higher = more binding, comparable within an allelic series); with VENTX [2] it was 8.16 upbm affinity estimate (log intensity, higher = more binding, comparable within an allelic series); in the experiment with VENTX [3], 8.1 upbm affinity estimate (log intensity, higher = more binding, comparable within an allelic series); in the experiment with NKX2-6 it was 9.21 upbm affinity estimate (log intensity, higher = more binding, comparable within an allelic series); with ALX3 [22], 7.73 upbm affinity estimate (log intensity, higher = more binding, comparable within an allelic series); in the experiment with ALX3 [23], 7.81 upbm affinity estimate (log intensity, higher = more binding, comparable within an allelic series). The binding signal with ALX3 [24] is 7.73 upbm affinity estimate (log intensity, higher = more binding, comparable within an allelic series); with ALX3 [25], 7.72 upbm affinity estimate (log intensity, higher = more binding, comparable within an allelic series); with ALX3 [26] it was 7.76 upbm affinity estimate (log intensity, higher = more binding, comparable within an allelic series).

The values are drawn from PMC11006913.
